# Assay results reported in PubChem BioAssay (NCATS).
# Inconclusive results are not listed. A number with no mark means an inactive call. Activity calls are given as the source filed them. Calls come from the whole dose curve; as a rule, active = well fitted cell-killing curve with a large enough effect; inconclusive = small, poorly fitted or top-dose-only effect; inactive = flat fitted curve, though single readings scatter.
# Experiment: qHTS of pediatric cancer cell lines to identify multiple opportunities for drug repurposing: Primary screen for DAOY cells (AID 1347090); note: nearly all actives have a fitted effect of over 55% in size
# Details: DAOY medulloblastoma viability, CellTiter-Glo luminescence, 48 h; series mostly up to 46 µM; activity change, negative = cytotoxic: at the top concentration
# From the text: Drug repurposing or repositioning has been offered as a strategy for drug development in oncology programs. This approach has special potential for childhood cancers and other rare or orphan diseases, where the expected return on new drug development has been a disincentive to pharmaceuticals.
# In this project we exploit the poly-pharmacology of drugs to discover new indications via phenotypic screening of a panel of 19 well-characterized cell lines derived from solid tumors seen in children and adolescents. The goal is to identify approved drugs with previously unrecognized anticancer properties that has the potential to reveal new mechanisms and biological processes involved in carcinogenesis or drug resistance. We employed a titration-based paradigm (quantitative high-throughput screening or qHTS), where all compounds were tested at multiple concentrations for their effect on cell viability. Concentration-response curves (CRCs) were derived directly from the primary screen, and both potency and efficacy values were used to identify compounds with robust bioactivity profiles. We screened the NIH Chemical Genomics Center (NCGC) Pharmaceutical Collection (NPC) and Mechanism Interrogation Plate (MIPE) small molecule collections of approved and investigational compounds against these cell lines; and measured metabolically active cells after 48 hours of compound treatment as a proxy for cell viability.
# Assay Submitter: Nathalia J. Martinez, National Center for Advancing Translational Sciences, National Institutes of Health, Rockville, MD, USA; email: natalia.martinez@nih.gov
# [1] Shen, M et al. Quantitative high-throughput phenotypic screening of pediatric cancer cell lines identifies multiple opportunities for drug repurposing. Oncotarget 2017 Dec 19;9(4):4758-4772. PMID 29435139.
# The cells were obtained from University of North Carolina (UNC), Pediatric Preclinical Testing Program (PPT), and Coriell Institute (CI).
# qHTS cell viability assay:
# Cells were assayed in growth media at a density of 500-1,000 cells/well. Five microliters of cells were dispensed into 1,536-well, white, solid-bottom, TC-treated plates (Greiner Bio One) using a multidrop dispenser and incubated at 37 degrees C, 5% CO2, under a humidified atmosphere for 5 hours. Twenty-three nanoliters of compounds and controls (neutral control DMSO or positive control bortezomib at final concentration of 2.3 µM) were subsequently transferred by Kalypsys pintool. For primary screens, the MIPE collection was tested at 11-point dilutions (final concentrations range from 0.78 nM to 46 µM) and the NPC collection at 8-point dilutions (final concentrations range from 0.59 nM to 46 µM). Compounds tested in follow-up screens were assayed at 11-point dilutions. Cells were incubated for 48 hours, followed by addition of 3 uL of CellTiter-Glo (Promega). After a 15 min incubation at room temperature, samples were analyzed for luminescence intensity using a ViewLux High-throughput CCD imager equipped with clear filters.
# Potency is the fitted concentration of half-maximal effect.
SMILES,"activity change, negative = cytotoxic",Potency
Cc1cc(O)c(C(C)C)cc1Cl,0.499%,
N[C@@H](CCC(=O)N[C@@H](CS)C(=O)NCC(=O)O)C(=O)O,1.66% [at 16.1 µM],
COc1cccc(OC)c1C(=O)N[C@@H]1C(=O)N2[C@@H]1SC(C)(C)[C@@H]2C(=O)O,16.1%,
C[C@]12CC[C@@H]3c4ccc(O)cc4CC[C@H]3[C@@H]1C[C@@H](O)[C@@H]2O,3.47%,
CCCCc1nc(Cl)c(CO)n1Cc1ccc(-c2ccccc2-c2nn[nH]n2)cc1,8.1%,
CC(C)(C)NC(=O)[C@@H]1CN(Cc2cccnc2)CCN1C[C@@H](O)C[C@@H](Cc1ccccc1)C(=O)N[C@H]1c2ccccc2C[C@H]1O,-0.379%,
CC1=C(C(=O)O)N2C(=O)[C@@H](NC(=O)[C@H](N)c3ccc(O)cc3)[C@H]2SC1,6.52%,
CC1(C)O[C@@H]2C[C@H]3[C@@H]4CCC5=CC(=O)CC[C@]5(C)[C@@]4(F)[C@@H](O)C[C@]3(C)[C@]2(C(=O)CCl)O1,3.47%,
COc1cccc2c1C(=O)c1c(O)c3c(c(O)c1C2=O)C[C@@](O)(C(C)=O)C[C@@H]3O[C@H]1C[C@H](N)[C@H](O)[C@H](C)O1,,1.06 µM (active)
c1ccc(CNCCNCc2ccccc2)cc1,-2.18%,
CCOC(=O)/C=C(C)/C=C/C=C(C)/C=C/c1c(C)cc(OC)c(C)c1C,-1.69%,
CC(=O)OCC(=O)NCCCOc1cccc(CN2CCCCC2)c1,-3.29%,
Cc1onc(-c2c(Cl)cccc2Cl)c1C(=O)N[C@@H]1C(=O)N2[C@@H]1SC(C)(C)[C@@H]2C(=O)O,-6.11%,
OCc1ccccc1O,12.3%,
C[C@]12CCC(=O)C=C1[C@@H]1C[C@@H]1[C@H]1[C@@H]3[C@@H]4C[C@@H]4[C@@]4(CCC(=O)O4)[C@@]3(C)CC[C@@H]12,-14.4%,
Cc1ccc(C(=O)C(C)CN2CCCCC2)cc1 (stereo not given),-3.91%,
Cc1c(N(C)CS(=O)(=O)O)c(=O)n(-c2ccccc2)n1C,-5.7%,
O=C(CCCN1CCC(O)(c2ccc(Br)cc2)CC1)c1ccc(F)cc1,2.91%,
C=C1C(=C/C=C2\CCC[C@]3(C)[C@@H]([C@H](C)/C=C/[C@@H](O)C4CC4)CC[C@@H]23)C[C@@H](O)C[C@@H]1O,-13%,
CCCCCCC[N+](CC)(CC)CCCCc1ccc(Cl)cc1,,26.6 µM (active)

SMILES,"activity change, negative = cytotoxic",Potency
CC(C)(CO)[C@@H](O)C(=O)NCCCO,8.13%,
O=C(OCCOCCO)c1ccccc1Nc1cccc(C(F)(F)F)c1,-13.4%,
CCCCCC=CCC=CCCCCCCCC(=O)OCC,-1.78%,
CN1C(CCl)Nc2cc(Cl)c(S(N)(=O)=O)cc2S1(=O)=O (stereo not given),3.11%,
CN(C)CC/C=C1\c2ccccc2Sc2ccc(Cl)cc21,-7.65%,
CCOC(=O)OC(C)OC1=C(C(=O)Nc2ccccn2)N(C)S(=O)(=O)c2ccccc21 (stereo not given),4.97%,
COc1ccc(OC)c(C(O)CNC(=O)CN)c1 (stereo not given),9.14%,
CC(C)n1nc(-c2cc3cc(O)ccc3[nH]2)c2c(N)ncnc21,,4.22 µM (active)
Oc1cc(O)c2c(c1)O[C@H](c1ccc(O)c(O)c1)[C@H](O)C2,0.234%,
O=C(Nc1ccc(Oc2ccc(Cl)cc2)c(Cl)c1)c1cc(I)cc(I)c1O,-13.8%,
O=C(O)CNC(=O)c1ccccc1,4.04%,
COc1cc(C(=S)N2CCOCC2)cc(OC)c1OC,0.683%,
CCOC(=O)COc1ccc2c(C)c(CCN(CC)CC)c(=O)oc2c1Cl,5.45%,
CCCCOc1ccc(C(=O)CCN2CCCCC2)cc1,-15.9%,
Clc1ccc2c(c1)CCc1cccnc1C2=C1CCNCC1,-11.4%,
O=C1OC2(c3ccc(O)cc3Oc3cc(O)ccc32)c2ccccc21,-13.9%,
CCOC(=O)n1ccn(C)c1=S,-12%,
CC(C)=CCC1C(=O)N(c2ccccc2)N(c2ccccc2)C1=O,-7.06%,
COc1ccc(CN2CCN(C(c3ccc(F)cc3)c3ccc(F)cc3)CC2)c(OC)c1OC,-14.8%,
Nc1ccc(/C=C/c2ccc(N)cc2S(=O)(=O)O)c(S(=O)(=O)O)c1,10% [at 0.597 µM],
